Experimental data: the supplement of paper PMC10981050
Where “and” joins values, the source holds several entries; their conditions need not be identical. Equal values may be shown once. Where a name gives a salt, the structure may show the parent alone.

Assays:
Experiment in all cases: cell viability relative to vehicle control; higher = less cytotoxic
Details in all cases: 10 µM
[1] = system: K562
In short: (§1)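 Four leukaemia lines, as CRISPR-edited mutant clones and isogenic wild-type clones, were tested against Selleck bioactive, kinase and epigenetic probe libraries after removal of identity-inconsistent compounds. Cells were exposed to a single 10 µM dose for 48 h, and CellTiter-Glo luminescence was then read. Viability was calculated relative to the on-plate vehicle control.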

[2] = system: MARIMO
In short: as §1

[3] = system: MOLM14
In short: as §1

[4] = system: OCI-AML2
In short: as §1

| Compound | cell viability ([1]; SRSF2 genotype: SRSF2 P95H/wt) | cell viability ([1]; SRSF2 genotype: SRSF2 wt/wt) | cell viability ([2]; SRSF2 genotype: SRSF2 P95H/wt) | cell viability ([2]; SRSF2 genotype: SRSF2 wt/wt) | cell viability ([3]; SRSF2 genotype: SRSF2 P95H/wt) | cell viability ([3]; SRSF2 genotype: SRSF2 wt/wt) | cell viability ([4]; SRSF2 genotype: P95H/wt) | cell viability ([4]; SRSF2 genotype: wt/wt) |
| --- | --- | --- | --- | --- | --- | --- | --- | --- |
| CNC(=O)c1ccccc1Nc1cc(Nc2ccc(N3CCOCC3)cc2OC)ncc1C(F)(F)F | 77.7% and 90% | 82.8% | 38.6% | 35.2% | 11.4% | 11.4% | 21.3% | 26.5% |
| Cc1cc(-c2ncc(CC(=O)Nc3ccc(-c4cnccn4)cn3)cc2C)ccn1 | 73.5% and 84.3% | 81.2% | 81.6% | 70% | 48.8% | 51.1% | 54.8% | 63.5% |
| CN1CCCN(C(=O)c2cccc(-c3ccc(/C=C4/C(=O)Nc5ccc(Cl)cc54)o3)c2)CC1 | 0.32% | 0.41% | 0.26% | 0.37% | 0.32% | 0.29% | 0.21% | 0.42% |
| CC[C@H]1OC(=O)[C@H](C)[C@@H](O[C@H]2C[C@@](C)(OC)[C@@H](O)[C@H](C)O2)[C@H](C)[C@@H](O[C@@H]2O[C@H](C)C[C@H](N(C)C)[C@H]2O)[C@](C)(O)C[C@@H](C)C(=O)[C@H](C)[C@@H](O)[C@]1(C)O [Erythromycin] | 99.5% and 99.1% | 97.1% | 101% | 98.2% | 104% | 99.6% | 106% | 103% |
| COc1ccc(-c2nc(-c3cc(C(F)(F)F)cc(C(F)(F)F)c3)n(Cc3ccc(C(N)=O)cc3)c2-c2ccc(OC)cc2)cc1 [Apoptozole] | 80.8% and 87.7% | 80.8% | 89.9% | 88.9% | 88.5% | 90.3% | 69.4% | 84.9% |
| CO/N=C(\C(=O)N[C@@H]1C(=O)N2C(C(=O)O)=C(CSc3nnnn3C)CS[C@H]12)c1csc(N)n1 [Cefmenoxime hydrochloride] | 96.7% and 90.3% | 100% | 98.4% | 97.1% | 99.7% | 98.8% | 97.2% | 101% |
| CCOC(=O)c1cnc2ccc(-c3cncc(NS(=O)(=O)c4ccccc4)c3)cn12 | 22.4% and 35.9% | 34.2% | 17.1% | 20% | 3.14% | 4.38% | 2.77% | 9.47% |
| CN(C/C=C/C#CC(C)(C)C)Cc1cccc2ccccc12 [Terbinafine hydrochloride (Lamisil)] | 88.5% and 88.7% | 90.3% | 87.8% | 105% | 86.8% | 99.9% | 87.4% | 97.6% |
| CNCc1ccc(C)c(NC(=O)c2ccc(Nc3nc(-c4ccccc4)c4ccccc4n3)cc2)c1 | 0.99% and 1.39% | 1.34% | 0.68% | 0.61% | 0.42% | 0.52% | 0.4% | 0.57% |
| COC(=O)C1=COC(OC2OC(CO)C(O)C(O)C2O)C2C(C)CC(=O)C12O (stereo not given) [Hastatoside] | 108% and 101% | 107% | 104% | 99.3% | 108% | 104% | 99.5% | 102% |
| C=C1CCC2C(C)(COC(=O)CCC(=O)O)C(OC(=O)CCC(=O)O)CCC2(C)C1C=CC1=CCOC1=O (stereo not given) [Dehydroandrographolide Succinate] | 114% and 108% | 111% | 101% | 101% | 109% | 107% | 106% | 105% |
| CC(C)=CCC[C@](C)(O[C@@H]1O[C@H](CO[C@@H]2O[C@@H](CO)[C@H](O)[C@H]2O)[C@@H](O)[C@H](O)[C@H]1O)[C@H]1CC[C@]2(C)[C@@H]1[C@H](O)C[C@@H]1[C@@]3(C)CC[C@H](O[C@@H]4O[C@H](CO)[C@@H](O)[C@H](O)[C@H]4O[C@@H]4O[C@H](CO)[C@@H](O)[C@H](O)[C@H]4O)C(C)(C)[C@@H]3CC[C@]12C [Ginsenoside Rc] | 103% and 101% | 100% | 99.1% | 101% | 110% | 99.2% | 104% | 93.5% |
| Nc1nc(=O)[nH]c2c1ncn2[C@@H]1O[C@H](CO)[C@@H](O)[C@H]1O [Isoguanosine] | 101% and 98.5% | 98.7% | 94.7% | 97.7% | 93.3% | 96.8% | 106% | 91.8% |
| C[C@@H](O)[C@H]1C(=O)N2C(C(=O)O)=C(S[C@@H]3CN[C@H](CNS(N)(=O)=O)C3)[C@H](C)[C@H]12 [Doripenem Hydrate] | 95.8% and 101% | 94.1% | 94.6% | 101% | 103% | 97.5% | 96.4% | 99% |
| CCOc1cc(N2CCC(O)CC2)ccc1Nc1ncc2c(n1)N(C)c1ccccc1C(=O)N2C | 91% and 89.7% | 88% | 73% | 59.6% | 62.4% | 55.3% | 58.3% | 67.9% |
| COc1cc2c(cc1OC)-c1cc3ccc(OC)c(OC)c3c[n+]1CC2 [Palmatine chloride] | 82.8% and 81.3% | 75.1% | 81% | 93% | 82.6% | 86% | 81.9% | 80.9% |
| C[C@]12CC[C@@H]3c4ccc(O)cc4C[C@@H](CCCCCCCCC[S+]([O-])CCCC(F)(F)C(F)(F)F)[C@H]3[C@@H]1CC[C@@H]2O (stereo not given in full) [Fulvestrant (Faslodex)] | 86% and 87.5% | 79.5% | 77.1% | 87% | 93.1% | 89.1% | 91.4% | 96.7% |
| COc1nc2ccc(Br)cc2cc1[C@@H](c1ccccc1)[C@@](O)(CCN(C)C)c1cccc2ccccc12 [Bedaquiline] | 74.8% and 74.5% | 85.4% | 70.4% | 69.3% | 51.8% | 75.5% | 38.5% | 55.4% |
| Cc1ccc(-c2c(-c3nn(C)c4ncnc(N5CC[C@H](N6CCCCC6)C5)c34)cnn2C)cc1 | 92.8% and 98% | 105% | 96.5% | 98.5% | 95.1% | 101% | 103% | 102% |
| C[C@@H]1C(=O)O[C@H](C)[C@H]1C[C@@H](O)[C@](C)(O)[C@H]1CC[C@@]2(O)C3=CC(=O)[C@@H]4C[C@@H](O)[C@@H](O)C[C@]4(C)[C@H]3CC[C@]12C [Cyasterone] | 105% and 98% | 105% | 95.2% | 98.3% | 114% | 105% | 105% | 98.2% |
